# Source: PubChem BioAssay (National Center for Advancing Translational Sciences (NCATS))
# Pf Dd2 inh: Plasmodium falciparum Dd2 growth inhibition | P. falciparum Dd2 growth, SYBR Green, 72 h | Potency, µM (doses to about 28.9 µM), for the others: at the top dose activity, negative = inhibition, most hits filed as inhibitors | 120,000 compounds, 4.3% hits | AID 1347417; active = well fitted inhibition curve with a large enough effect;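 also: plate controls were DMSO vehicle for no effect and reference drug for full effect; nearly all actives have a fitted effect of over 65% in size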
#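 Readout: SYBR Green fluorescence, 485 nm excitation, 535 nm emission, after ~16 h lysis at 37C. Before that, Dd2-infected red cells (2.5% hematocrit) grew 72 h with compound, 29 uM top final concentration.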
# Numbers without * were called inactive; i = inactive; [ ] = dose if it differs, or a comment. The full list was thinned out, with hits kept by preference. Potency is read from the fitted curve at half-maximal effect.
SMILES,Pf Dd2 inh
CCN(Cc1c(F)cccc1Cl)C(=O)CCc1c(C)nn(C)c1C,-17%
COc1cccc(NC(=O)C2N(C(C)C)C(=O)C23CCCCC3)c1 (stereo not given),-17%
CC(=O)N1CCC(Cc2ncc(C)n2Cc2ccccc2)C1 (stereo not given),-13%
Cn1nc(C(=O)N2CCN(c3ccccc3F)CC2)c2c1-c1ccccc1SC2,15%
Cc1ccc(C2(O)CCN(C(=O)C(=O)c3cccnc3)CC2)nc1,-7%
c1ccc(C2=NOC3(CCN(C4COC4)CC3)C2)cc1,3%[44.1 µM]
O=C(Cn1cccc1-c1nc(-c2ccccc2)no1)Nc1cccc(Cl)c1,2.5µM*
CCCN(CC1CCOC1)S(=O)(=O)c1ccccc1 (stereo not given),i[5.79 µM]
O=C(NC1CC1)c1cc2cccnn2n1,i
CCOc1ccc(/C=C/c2nc3ccccc3n2S(=O)(=O)c2cccc(Cl)c2)cc1,3.5µM*
COc1ccc(-n2nc(C(=O)NCCCOC(C)C)c3c4ccccc4n(C)c3c2=O)cc1,-13%
CCOc1ccccc1CN1CCN(Cc2nccn2CC)CC1CCO (stereo not given),i
CN1c2cc(C(=O)N3CCN(c4ccc(F)cc4)CC3)ccc2C(=O)N2CCCCCC21 (stereo not given),i
CC(C)C1CN(C(=O)C(=O)c2ccco2)CCC(=O)N1CC1CC1 (stereo not given),-1%
Cc1ccc(C(=O)N2CCC(c3nn(C)c(=O)[nH]3)CC2)cc1,7%[44.1 µM]
O=C(c1n[nH]c2c1CCCCCC2)N1CCC(c2nc(C3CCOCC3)no2)C1 (stereo not given),i
O=C(C1CCc2ncc(-c3ccsc3)n2C1)N1CCN(c2ccccn2)CC1 (stereo not given),i
Fc1ccc2cnc(N3CCC(N[C@H]4C[C@@H]5OCC[C@H]45)CC3)nc2c1,8.9µM*
CC1=C[C@@H](CO)[C@H](C(C)C)C[C@H]1Cc1nnc(-c2cccnc2)o1,i
NC(=O)[C@@H](Cc1c[nH]c2ccccc12)NC(=O)[C@@H]1C[C@@H](NS(=O)(=O)c2cccs2)CCN1C(=O)COCC(=O)O,1%
CS(=O)(=O)c1ccc(CN2CCOC[C@H]2c2ncc(-c3ccc(Cl)s3)[nH]2)cc1,i
COc1ccc(NC(=O)Cn2cc(S(=O)(=O)c3ccccc3)c(=O)c3cc4c(cc32)OCO4)cc1,-16%
O=C(O)CCCC(=O)N1Cc2ccccc2CC2(CCCCN2CCc2ccccc2)C1 (stereo not given),-20%
CN(C(=O)CN1CCC2(CC1)C(C(=O)O)CC(=O)N2C)c1ccccc1 (stereo not given),-7%
COc1ccccc1Cn1c(CNS(=O)(=O)c2ccc(C(C)C)cc2)nc2cccnc21,i
SMILES,Pf Dd2 inh
COc1cccc(CN2CCN3C(=O)N(Cc4ccccn4)C[C@H]3C2)c1,-4%[44.1 µM]
CN1C(=O)c2[nH]nc(-c3ccc(F)cc3)c2C1c1cccc(O)c1 (stereo not given),-5%
Cc1ccccc1-n1nc(C)c([C@H]2C=C[C@@H](OC(=O)N[C@H](C)c3ccccc3)C2)c1C,-8%[44.1 µM]
Cc1nc(C)c(C(=O)N2CCC(N3C[C@H](O)C[C@H]3C(=O)NC3CCCCC3)CC2)s1,i
Cc1ccc(-c2nnc(Nc3cccc(Cl)c3)c3ccccc23)cc1S(=O)(=O)N1CCN(C)CC1,-5%
COCCNC(=O)c1ccc(OC)cc1OC1CCN(Cc2cccc3cccnc23)CC1,i
Cn1cc(C(=O)N2CCC(N(Cc3ccccc3)C3CCOCC3)CC2)cn1,i
CC(=O)Nc1ccc(CNC2(Cc3cc(CN4CCOCC4)on3)COC2)cc1,3%[44.1 µM]
CC1Oc2ccc(NC(=O)c3ccc4c(c3)OCO4)cc2CN(Cc2ccccc2)C1=O (stereo not given),-21%
Cc1ccccc1CN1CCc2nc(C(=O)Nc3ccccc3)oc2CC1,-15%[44.1 µM]
C=Cc1ccc(Cn2c(C(=O)O)c(CNCCc3ccco3)c3ccc(C)cc32)cc1,-22%
COc1cc(NC(=O)N[C@H]2CO[C@H]3[C@@H]2OC[C@@H]3Nc2nccc(-c3ccc(-c4ccccc4)cc3)n2)cc(OC)c1,-27%
CCn1ncc(CN2CC(F)(F)C[C@H]2c2nc(C(=O)NC)no2)c1C,4%
Cc1ccc(C)c(CN2CCC(CNC(=O)Nc3ccc(Br)cc3F)CC2)c1,8.9µM*
CCc1cc(N2CCC(NCCc3cccc(Cl)c3)CC2)nc(C)n1,11µM*
Cc1ccc(C(N)=O)cc1-c1cc(NCc2cccnc2)nc2[nH]ccc12,-15%
Fc1ccc(-c2noc([C@@H]3Cc4nc[nH]c4CN3Cc3cccs3)n2)cc1Cl,10µM*
Cc1ccc(NC(=O)c2c(NC(=O)c3ccccc3)sc3c2CCC3)cc1,i
CSc1ccc(/C=C/c2nc3ccccc3n2S(=O)(=O)c2ccc(F)c(C)c2)cc1,i
CC1CCCN(CCCNC(=O)c2cc3c(Cl)nc4ccccc4c3s2)C1 (stereo not given),4.5µM*
CCOc1cccc(CC(=O)N2CCc3c([nH]c4ccccc34)C2c2ccc(Cl)cc2)c1OCC (stereo not given),5µM*
O=C(c1ccc(Cl)cc1)N1CCC2(CC1)COc1ccccc1[S+](=O)([O-])N2,7%
COCCN1CCCCCC(O)c2cc(C(=O)NCc3cc(F)cc(F)c3)ccc21 (stereo not given),13µM*
CCCNC(=O)NC[C@@H]1C=C(C)[C@H](Cc2nc3nc(OC)ccc3[nH]2)C[C@H]1C(C)C,10µM*
Cc1ccc(N2CC(C(=O)Nc3ccc(Cl)cc3Cl)CC2=O)cc1 (stereo not given),37%
SMILES,Pf Dd2 inh
O=C(NC[C@H]1O[C@@H]2C[C@@H](CC(=O)N3CCC(F)(F)C3)O[C@@H]2[C@@H]1O)NC1CCCCC1,21%[44.1 µM]
CCn1c(CO)nnc1C1CC(NC(=O)CCn2c(=O)[nH]c3ccccc32)C1 (stereo not given),2%
Cc1cnc(CC2CCCN(C(=O)c3ccn[nH]3)C2)n1Cc1ccccc1 (stereo not given),i
O=C(Nc1ccc2ncnc(N3CCCCC3)c2c1)c1c(F)cccc1Cl,i
O=C(c1ccncc1)N1CCC2(CC1)CC(c1ccccc1)C(=O)N(C1CC1)C2 (stereo not given),-17%
Cc1cccc(-c2nn3c(=O)cc(CN4CCN(C(=O)c5ccccc5Br)CC4)nc3s2)c1,-21%
CC(=O)N1CC[C@H](c2nnc(Cc3c[nH]c4ccccc34)o2)C1,-9%[44.1 µM]
O=C(Cn1cccc1-c1nc(-c2ccc(F)cc2)no1)Nc1ccccc1F,-5%
Cc1nc2c(NS(=O)(=O)c3cccc(C#N)c3)cccn2n1,3%
COCCN1C(=O)c2ccccc2C(C(=O)NCc2ccco2)C12CCCCC2 (stereo not given),0%
Cc1ccc(C(=O)NC2CCN(c3cnn(CC4CC4)c(=O)c3)CC2)cc1C,i
CCCn1nccc1C(=O)N1CCCC(CCc2cccc(C(F)(F)F)c2)C1 (stereo not given),i
CCCNC(=O)CC(c1ccccc1OC)c1c[nH]c2c(CC)cccc12 (stereo not given),i
O=C(Nc1ccc(-c2nnc3n2CCCC3)cc1)c1cc(F)ccc1F,i
CCOc1ccc(NC(=O)c2cn(C)c(=O)c3cc(OC)c(OC)cc23)cc1,21%
Cc1noc(C)c1C(=O)N1C[C@@H](CO)[C@H](c2ccccn2)C1,-11%
O=C([C@@H]1C[C@H](Oc2ccccc2)CN1C(=O)C1(c2ccccc2)CC1)N1CCCC1,1.8µM*
CN1C(=O)c2cccn2CC1CNC(=O)c1[nH]nc2c1COc1ccccc1-2 (stereo not given),8.9µM*
Cc1cc(C)c(Cn2c3ccccc3c3cnn(CC(=O)NCc4ccc(Cl)cc4)c(=O)c32)c(C)c1,7.9µM*
Cc1ccc(OCc2nc(C3CCN(C(=O)c4ccncc4)CC3)no2)cc1,i
